# In the library only some 3.5% were active in any assay of this set; here they are far more common.
# MITF inh – inhibitors of human MITF. 0.91% of 650,000 active. inhibition, % at 2.6 µM. AID 1259374. AlphaScreen MITF homodimerization, bead proximity signal. O75030; in the data active = inhibition above about 50%;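 note: 0% = vehicle wells with protein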
# FBW7 act – human FBW7 E3 ligase activation, primary screen; AlphaScreen FBW7–phospho-cyclin E peptide binding, activator screen; normalized activity (activation), % at 26.1 µM; 0.13% of 650,000 active; in the data active = normalized activity above about 1.9%;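 note: purified mutant Fbw7 with reduced substrate affinity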
# GPR151 ag – activates the human receptor GPR151 | PathHunter beta-arrestin GPR151 cells, luminescence | 1% of 650,000 active | activation, % at 11.2 µM | AID 1508602; in the data active = activation above about 4.9%;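 note: 0% = median of compound wells and 100% = cells with positive control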
# TEAD-YAP inh – TEAD-YAP interaction inhibition; inhibition, % at 9.12 µM; 1.4% of 640,000 active; HEK-TIYL cells, TEAD-Gal4/YAP UAS-luciferase luminescence; in the data active = inhibition above about 32%;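 note: 0% = median of test compound wells and 100% = reference inhibitor wells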
# GPR151 confirm – confirmation of human GPR151 activators; shares compounds with GPR151 ag; GPR151 PathHunter beta-arrestin cells, luminescence, 90 min; % of EA-reagent control over plate median; activation, % at 11.2 µM; 6,700 tested, under 10 active; AID 1508609;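 active = mean percent activation across replicates above the confirmation screen cutoff of 4.91%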
# GPR119 ag – GPR119 activation, counter-screen for GPR151 activators; AID 1508611; shares compounds with GPR151 ag; activation, % at 11.2 µM; GPR119 PathHunter beta-arrestin cells, luminescence, 90 min; 0 = compound-well median, 100 = enzyme-acceptor control; 0.3% of 6,700 active;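 active = mean percent activation in the counterscreen above 29.09%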;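 note: counterscreen on off-target GPR119 to flag nonselective hits from the GPR151 activator screen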
# Target sequence (Q8TDV5 whole entry, looked up): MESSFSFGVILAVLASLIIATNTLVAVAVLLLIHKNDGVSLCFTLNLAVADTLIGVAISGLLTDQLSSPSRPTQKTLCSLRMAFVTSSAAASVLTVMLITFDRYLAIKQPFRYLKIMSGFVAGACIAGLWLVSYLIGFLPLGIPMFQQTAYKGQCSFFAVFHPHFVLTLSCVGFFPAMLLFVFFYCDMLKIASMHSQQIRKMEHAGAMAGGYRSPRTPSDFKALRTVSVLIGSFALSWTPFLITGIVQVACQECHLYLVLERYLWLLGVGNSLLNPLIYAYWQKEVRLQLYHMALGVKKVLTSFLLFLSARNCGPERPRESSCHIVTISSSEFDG
# * marks the source's active call; other numbers are inactive results; x = no result given.
SMILES,MITF inh,FBW7 act,GPR151 ag,TEAD-YAP inh,GPR151 confirm,GPR119 ag
Cc1cccc(C2Oc3ccc(Cl)cc3C3=C2C(c2cccnc2)n2nnnc2N3)c1 (stereo not given),10,1,-2,-7,x,x
O=C1CCCN1CCCNc1nc2ccccc2n2nnnc12,-7,0,5.9*,2,0,-8
O=C(O)CCC(=O)Nc1cccc(-c2nnc(-c3ccccc3)o2)c1,3,0,5.0*,-6,-1,-11
COc1ccc(Br)c(C(=O)N/C(=C/c2cccc([N+](=O)[O-])c2)C(=O)Nc2ccc(Cl)cc2C)c1,3,0,0,13,x,x
Cc1ccc(-c2cccc3cnc(Nc4cccc(C(=O)N5CCCC5)c4)nc23)cn1,18,0,2,25,x,x
O=C(Nc1c(F)cccc1F)N1CCn2cccc2C1c1ccccc1 (stereo not given),2,0,11*,2,-1,-9
COc1cccc(CC2(CO)CCCN(Cc3cccc(OC)c3OC)C2)c1 (stereo not given),12,0,6.2*,6,0,-5
Cn1c(COc2ccc(Cl)cc2)nnc1SCC(=O)NCC(F)(F)F,3,0,5.1*,0,2,4
Cc1cc(NC(=O)C(C)N(c2ccc(Cl)cc2)S(C)(=O)=O)ccc1Br (stereo not given),10,0,6.4*,-1,0,6
COc1ccc(CNC(=O)c2sc3cnccc3c2-n2cccc2)cc1,5,0,5.2*,55*,1,3
CC1(C)CC(=O)C2=C(C1)Nc1ccccc1N1C(=O)c3ccccc3C21 (stereo not given),-5,0,0,-16,x,x
Cc1nc2ccccn2c1C(=O)NCc1ccc2c(c1)OCO2,14,1,0,6,x,x
CCOC(=O)c1ccc(Nc2ncnc3c2cnn3Cc2ccccc2)cc1,25,0,6.2*,2,-1,-14
O=C(Cc1ccccc1)NCCn1ncc2c(N3CCN(c4ccc(F)cc4)CC3)ncnc21,0,0,1,12,x,x
O=C(Nc1ccccc1F)c1cc(-c2ccccc2Cl)nc2ccccc12,9,0,1,5,x,x
COC(=O)c1ccc(NC(=O)/C(=C\c2ccc(OC)c(OC)c2)NC(=O)c2ccc(Cl)cc2)cc1,4,0,7.8*,1,0,3
Cc1nnc(SCCNC(=O)CC2C(=O)NCCN2CCC(C)C)s1 (stereo not given),0,0,2,-8,x,x
O=C1NC2(CCN(Cc3ccc4nccnc4c3)CC2)Oc2ccccc21,-5,0,5.0*,4,-1,-12
COc1cc(CNc2ccnc3c(-c4ccc5c(c4)OCO5)cnn23)cc(OC)c1OC,-7,0,0,0,x,x
Cc1ccc(Nc2ncnc(N)c2[N+](=O)[O-])cc1Cl,-4,0,9.1*,7,0,1
COc1ccc(-c2[nH]nc3c2C(c2c[nH]c4ccccc24)C(C#N)=C(N)O3)cc1OC (stereo not given),29,0,6.4*,21,1,3
CC(C)C(=O)Nc1cccc(C(=O)N2CCCc3ccccc32)c1,18,0,6.5*,10,1,-1
Cc1cccc(N2CCN(C(=O)c3cc(S(=O)(=O)N4CCOCC4)cn3C)CC2)c1C,-6,0,1,5,x,x
COCCN1C(=O)c2ccccc2C(C(=O)Nc2ccc(OC)c(Cl)c2)C1c1ccc(F)cc1 (stereo not given),4,0,0,-6,x,x
CCn1cc(CCC(=O)NC(C)C)c2ccccc21,3,0,5.6*,-1,0,8
SMILES,MITF inh,FBW7 act,GPR151 ag,TEAD-YAP inh,GPR151 confirm,GPR119 ag
CC1Sc2cc(S(=O)(=O)CCC(=O)Nc3ccccc3F)ccc2NC1=O (stereo not given),-1,0,5.3*,-3,0,-7
CC(C)(C)NS(=O)(=O)c1ccc(F)cc1,-5,0,1,-2,x,x
O=C(CSc1cccc[n+]1[O-])N1CCC(Cc2ccccc2)CC1,-11,0,1,-1,x,x
CC1=C/C(=N/Nc2nc3ccccc3[nH]2)CC(C)(C)C1,10,-1,1,-22,x,x
CC(NS(=O)(=O)c1ccc(S(=O)(=O)NCc2ccccc2)cc1)c1cccs1 (stereo not given),22,0,0,2,x,x
COc1ccccc1C(=O)Nc1ccc(I)cc1Cl,-23,0,7.2*,-20,0,12
O=c1cncc(-c2ccc([N+](=O)[O-])cc2)n1-c1ccccc1,-10,0,0,-3,x,x
COc1ccc(-c2c(N)n[nH]c2-c2ccccc2)cc1OC,7,1,3,6,x,x
CN(CCc1ccccc1)C1CCCN(Cc2ccccn2)C1 (stereo not given),11,0,0,8,x,x
CC(=O)Nc1ccc(Nc2ccnc(N3CCc4ccccc4C3)n2)cc1,7,0,5.1*,28,2,28
COc1ccc(/C=N\NC(=O)COc2c(C)cccc2C)cc1OC,2,0,9.9*,-4,0,13
COc1ccccc1OCCn1cc(C(=S)N2CCOCC2)c2ccccc21,15,0,0,-5,x,x
c1nc(Nc2ccc3c(c2)OCCO3)c2c3c(sc2n1)CCC3,12,0,-1,-38,x,x
COc1ccc(C)cc1NC(=O)Cc1c(C(=O)O)n(C)c2ccccc12,18,0,1,5,x,x
C[C@@H]1CC[C@H]2C(=O)O[C@@H](COc3ccc(C(C)(C)C)cc3)CN2[C@H]1c1ccc(Br)cc1,12,0,5.3*,x,1,-11
CCNCCC1CCC(=O)N1C1Cc2ccccc2C1 (stereo not given),10,0,-1,-10,x,x
C=CCN1C(=O)CS/C1=N\NC(=O)c1ccccc1,2,0,18*,-1,1,4
Cc1ccc(NC(=O)Nc2nnc(N3CCCCC3)s2)c(Cl)c1,-3,0,5.3*,5,0,-9
O=C(CCl)N1CCCc2ccccc21,-5,-1,11*,17,0,2
COc1ccc(CNc2ccc3ncc(-c4ccc(OC)cc4)n3n2)cc1,-14,0,5.5*,22,0,-2
Cc1cc(C)n(-c2cc(N/N=C\c3ccc(N(C)C)cc3)nc(C)n2)n1,5,0,1,2,x,x
Cc1ccccc1-n1nc2c(c1NC(=O)COc1ccc(Cl)cc1Cl)CS(=O)(=O)C2,7,0,8.8*,-2,0,8
CCOc1ccc(/C=C2/N=C(c3cc(I)ccc3Cl)SC2=O)cc1,11,0,2,4,x,x
CCCCN(C)Cc1c(C(=O)N2CCN(C3CCCCC3)CC2)nc2ccccn12,14,0,7.3*,4,1,6

# Screens: PubChem, The Scripps Research Institute Molecular Screening Center
